Bioassay records as filed in PubChem.
An excerpt weighted towards active compounds, which were near 13% of everything screened.
4-MU autofl – qHTS Assay for Spectroscopic Profiling in 4-MU Spectral Region; compound autofluorescence, 340/450 nm, 4-MU equivalents; stronger effect = higher value; max dye-equivalent concentration, M; 11% of 59,000 active; AID 589, 2007; in the data active means max dye-equivalent concentration above about 10 nM; inconclusive means mostly about 1.1 nM to 9.6 nM
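Intrinsic fluorescence at 340/450 nm (ex/em) was read after 15 min at room temperature in pH 8.0, 100 mM Tris. Each compound concentration expressed as 4-MU-equivalent concentration from a six-point 4-MU standard series on each plate.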
AID923 – qHTS Assay for Allosteric/Competitive Inhibitors of Caspase-1: Spectroscopic Profiling in AFC Spectral Region | compound fluorescence, AFC spectral region (405/520 nm) | Potency, µM (titrated, usually from 57.5 µM), most hits filed as activators | 1.1% of 75,000 active | AID 923, 2007
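Baseline compound fluorescence (AFC region, 405 nm ex/520 nm em) taken from the intercept of kinetic reads with 50 nM caspase-1 and 5 uM Ac-WEHD-AFC; normalized to an on-plate AFC standard curve; compounds titrated up to 57 uM.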
HADH2 inhib – qHTS Assay for Inhibitors of HADH2 (Hydroxyacyl-Coenzyme A Dehydrogenase, Type II); recombinant HADH2, NADH fluorescence, beta-hydroxybutyryl-CoA; 3-hydroxyacyl-CoA dehydrogenase type-2 (Homo sapiens), Q99714; 3.4% of 73,000 active; Potency, µM (series often up to 57.1 µM), actives largely listed as inhibitors; further: nearly all actives have a fitted effect of over 60% in size
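Activity measured as NADH fluorescence gain (360/450 nm), taken as the change between first and last reads of a 4-min kinetic run. Conditions: pH 9.0 Tris buffer, 20 nM E. coli-expressed His-tagged enzyme, 1 mM NAD+, 90 uM beta-hydroxybutyryl-CoA; 15-min compound preincubation.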
GBA mod – Glucocerebrosidase; Potency, µM; Lysosomal acid glucosylceramidase (Homo sapiens), P04062; 1.1% of 48,000 active; purified enzyme, resorufin glucoside fluorescence (screen aimed at inhibitors), 20 min; AID 360, 2006; in the data active means potency below about 15 µM; inconclusive means mostly about 16 µM to 33 µM;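 further: the screen sought inhibitors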
Target sequence (P04062 whole entry, looked up): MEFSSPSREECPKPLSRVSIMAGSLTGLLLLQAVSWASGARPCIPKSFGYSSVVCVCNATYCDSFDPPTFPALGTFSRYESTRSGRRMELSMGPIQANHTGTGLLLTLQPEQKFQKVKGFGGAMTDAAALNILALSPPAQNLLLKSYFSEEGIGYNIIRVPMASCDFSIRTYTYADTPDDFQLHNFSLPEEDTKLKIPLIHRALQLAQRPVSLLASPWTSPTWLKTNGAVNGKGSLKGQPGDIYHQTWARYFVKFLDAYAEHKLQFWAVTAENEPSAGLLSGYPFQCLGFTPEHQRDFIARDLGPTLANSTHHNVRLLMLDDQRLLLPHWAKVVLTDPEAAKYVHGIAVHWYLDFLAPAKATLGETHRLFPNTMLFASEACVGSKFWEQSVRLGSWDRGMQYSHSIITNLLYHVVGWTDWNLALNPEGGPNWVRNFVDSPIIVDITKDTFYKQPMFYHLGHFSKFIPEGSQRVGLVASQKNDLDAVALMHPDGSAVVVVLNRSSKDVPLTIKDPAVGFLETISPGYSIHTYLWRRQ
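Compounds titrated against 0.2 nM normal enzyme, 30 uM resorufin beta-D-glucopyranoside substrate, citrate/phosphate buffer with taurocholate and tween-20, pH 5.9. Reaction ran 20 min at room temperature; fluorescence (Ex 548/Em 600) gave AC50.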
HSD17B inh – qHTS Assay for Inhibitors of HSD17B4, hydroxysteroid (17-beta) dehydrogenase 4; 3-hydroxyacyl-CoA dehydrogenase type-2 (Homo sapiens), Q99714; recombinant HSD17B10, NADH fluorescence kinetic; Potency, µM (titrated, usually from 57.1 µM), most hits filed as inhibitors; 7.6% of 75,000 active;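 further: the protocol describes HADH2 (HSD17B10) and not the HSD17B4 of the title; nearly all actives have a fitted effect of over 70% in size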
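Activity followed as NADH fluorescence increase (ex 360, em 450 nm) every 30 seconds for 4 min, using final 90 uM beta-hydroxybutyryl CoA and 1 mM NAD+. Recombinant His-tagged enzyme, 20 nM, pH 9.0 Tris buffer, 15 min compound preincubation.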
A350 autofl – qHTS Assay for Spectroscopic Profiling in A350 Spectral Region. max dye-equivalent concentration, M. 11% of 59,000 active. Compound autofluorescence, 340/450 nm, Alexa 350 dye-equivalents; stronger effect = higher value; in the data active means max dye-equivalent concentration above about 10 nM; inconclusive means mostly about 1.1 nM to 9.6 nM
Numbers stand for hits; i = inactive; ? = inconclusive; nt = not tested or not shown; [ ] = dose if it differs, or a comment. Unless noted, the call rests on the fitted dose curve; in most records, active means well fitted curve in the direction sought with a large enough effect; inconclusive means small, poorly fitted or top-dose-only effect, or another doubt; inactive means no such curve, though single readings can be large; an effect the other way counts as inactive or inconclusive.

SMILES | 4-MU autofl | AID923 | HADH2 inhib | GBA mod | HSD17B inh | A350 autofl
CCn1nc(CC(=O)Nc2nnc(CC(=O)N3CCCC3)s2)c2ccccc2c1=O | i | i | i | i | i | i
CC(C)N1C(=O)C2C(C(=O)NC3CCCCC3)C3C=CC2(O3)C1C(=O)NC1CCCCC1 (stereo not given) | 1.5e-08M | i | i | i | i | 1.7e-08M
O=C(O)c1ccc(CN(c2ccccn2)S(=O)(=O)c2ccccc2)cc1 | nt | i | ? | nt | ? | nt
CN(C)C(=O)c1ccc(-c2ccc3ncnc(NCc4cccs4)c3c2)cc1 | i | i | ? | nt | 25µM | i
c1ccc(CSc2nnc(NC3=NCCCCC3)s2)cc1 | i | i | i | i | i | i
CN(C)c1ccc(-c2nn3c(C4CCCCC4)nnc3s2)cc1 | 2.1e-07M | i | ? | i | i | 2.1e-07M
COc1ccc(C)cc1-n1nnnc1SCc1csc(C)n1 | i | i | i | i | i | i
COc1ccc(OC)c(C2CC(=O)N3CN(c4ccccc4F)CSC3=C2C#N)c1 (stereo not given) | nt | i | 2.5µM | nt | ? | nt
Cc1ccc(S(=O)(=O)N(CC(=O)NCc2ccncc2)C2CCCCC2)cc1 | i | i | i | ? | i | i
O=C(Nc1cccc2nsnc12)C1CC(=O)N(c2ccccc2)C1 (stereo not given) | 1.84e-08M | i | i | i | 25.1µM | 2.07e-08M
CC1(C)Cc2nc3n[nH]c(N)c3cc2CO1 | 3.3e-08M | i | i | i | i | 3.7e-08M
CCCCC(=O)Nc1cccc(-c2nc3ncccc3o2)c1 | i | i | ? | ? | 32µM | ?
O=C(Nc1ccccc1)NC1(C(=O)NCc2ccco2)CCCCC1 | i | i | i | i | i | i
CN1CCN(S(=O)(=O)c2ccc(N3CCN(S(=O)(=O)/C=C/c4ccccc4)CC3)nc2)CC1 | i | i | i | 13 | i | i
COc1ccc(N2CCN(C(=O)c3cn(C4CCCC4)c(=O)c4c3c3ccccc3n4C)CC2)cc1 | ? | i | i | i | ? | ?
CCC(=O)Nc1cc(C)c(NC(=O)CCc2ccccc2)cn1 | 1.6e-08M | i | i | i | ? | 1.5e-08M
Cc1ccc(-c2nc3ncccc3o2)cc1NC(=O)c1ccco1 | i | i | i | i | ? | i
CC(C)CC(=O)Nc1cccc(-c2nc3ccccc3o2)c1 | i | i | i | i | ? | ?
O=C(O)CC(NCc1ccco1)C(=O)OCC1CCCO1 (stereo not given) | 2e-08M | nt | nt | nt | nt | 2.3e-08M
COc1ccc(-c2nc(-c3cccs3)c(-c3cccs3)[nH]2)cc1O | 1.5e-08M | i | ? | nt | 32µM | 1.8e-08M
Cc1c(Cc2ccccc2)c(=O)oc2cc(OCc3nn[nH]n3)ccc12 | 5e-08M | i | 32µM | i | 32µM | 6.7e-08M
O=C(CCNC(=O)c1ccc(Br)o1)NCc1ccccc1Cl | i | i | i | nt | i | i
Cc1ccc2cc(CCNC(=O)C(C)C)c(=O)[nH]c2c1C | nt | i | ? | nt | i | nt
O=C(OCC#CCSc1nnc(-c2cccc3ccccc23)o1)c1cccs1 | ? | i | 32µM | i | 32µM | ?
CCCc1cc(=O)oc2cc(C)cc(OCc3nn[nH]n3)c12 | 5.2e-08M | i | 32µM | i | 32µM | 6.8e-08M
O=C(CN1C(=O)c2ccccc2S1(=O)=O)NCCC1=CCCCC1 | i | i | i | i | i | i
CC(C)CC(=O)Nc1ccc2oc(-c3ccncc3)nc2c1 | 2.2e-08M | i | i | i | 13µM | 3e-08M
CC(C)(C)c1ccc(NC(=O)CC2(C(F)(F)F)OCCO2)cc1 | i | i | i | i | i | i
